An excerpt weighted towards active compounds, which were near 4.2% of everything screened.
FBA Mtb inh – inhibits M. tuberculosis FBA enzyme; AID 588726; inhibition, % at 1 µM; P9WQA3; purified M. tuberculosis FBA, fluorescence read-out; 360,000 compounds, 2.3% hits; in the data active = inhibition above about 27%;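 note: 0% = vehicle and 100% = reference inhibitor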
Target sequence (P9WQA3 whole entry, looked up): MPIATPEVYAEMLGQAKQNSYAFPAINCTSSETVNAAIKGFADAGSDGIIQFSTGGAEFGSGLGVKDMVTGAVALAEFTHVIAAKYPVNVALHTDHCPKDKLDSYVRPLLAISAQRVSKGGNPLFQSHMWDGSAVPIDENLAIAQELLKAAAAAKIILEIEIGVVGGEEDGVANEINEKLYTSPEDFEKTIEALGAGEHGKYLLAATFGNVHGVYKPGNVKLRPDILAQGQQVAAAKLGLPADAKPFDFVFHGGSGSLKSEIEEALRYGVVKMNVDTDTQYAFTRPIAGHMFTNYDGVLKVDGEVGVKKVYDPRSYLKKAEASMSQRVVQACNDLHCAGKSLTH
Mtb betalactam – beta-lactam sensitization of Mtb H37Rv; M. tuberculosis H37Rv growth with meropenem, percent inhibition; inhibition, % at 25 µM; 330,000 compounds, 0.27% hits; AID 434955; call rule not given here;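 note: growth measured after seven days incubation then overnight dye step; 0% = bacteria only wells and 100% = bacteria with antibiotic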
GDH-TPI inh – inhibits GDH-TPI coupling enzymes, artifact for Mtb FBA screen. GDH-TPI coupled enzyme counterscreen, NADH absorbance. AID 588335. inhibition, % at 4.8 µM. 360,000 compounds, 1.2% hits;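 note: 0% = DMSO wells and 100% = wells lacking the enzyme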
CCHF vOTU inh-1 – blocks the CCHF virus ovarian tumor domain protease | CCHFV vOTU protease, Pep-AMC fluorescence | AID 651958 | 370,000 compounds, 0.55% hits | inhibition, % at 11.5 µM; note: 0% = vehicle wells with enzyme and 100% = no enzyme wells
RecA splice inh – blocks M. tuberculosis RecA intein splicing | inhibition, % (test concentration not listed) | cell-free RecA intein splicing, fluorescence | 290,000 compounds, 0.75% hits; in the data active = inhibition above about 30%; inconclusive = no clear call, values can overlap the other calls;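 note: 0% = vehicle wells and 100% = reference inhibitor control wells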
CCHF vOTU inh-2 – CCHFV vOTU protease inhibition, confirmation. shares compounds with CCHF vOTU inh-1. Recombinant CCHFV vOTU, Pep-AMC fluorescence. inhibition, % at 11.5 µM. 1,900 compounds, 17% hits. AID 686976
An asterisk follows results filed as active; ? = inconclusive; . = no result shown. Cut-off read from the data, not from the text of the source, unless noted: active = inhibition above about 30%; inactive = the rest.

SMILES | FBA Mtb inh | Mtb betalactam | GDH-TPI inh | CCHF vOTU inh-1 | RecA splice inh | CCHF vOTU inh-2
Cc1cccc(NC(=O)C2CCN(c3ncccn3)CC2)c1C | . | . | . | -4 | . | .
Cc1ccccc1SCC(=O)NNC(=O)c1ccccc1O | 4 | 9 | 18 | 39* | 21 | -12
COc1ccc(C2CC(=O)c3c(O)cc(O)cc3O2)cc1O (stereo unspecified) | -2 | . | 13 | 1 | . | .
Cc1cc(N(C)C)c(C#N)c(=O)[nH]1 | 2 | -1 | -9 | 7 | -1 | .
CCOC(=O)[C@@]12CN(C(=O)OC(C)(C)C)CC=C1N(Cc1ccc(OC)cc1)C(=O)[C@H]2CC(=O)NCc1cccc2ccccc12 | . | . | . | 16 | . | .
CC(=O)N(c1ccccc1C)c1ccccc1C | 0 | . | 3 | 34* | . | -10
O=C1Nc2ccccc2C1=Nc1cccc([N+](=O)[O-])c1 | -3 | -3 | -6 | 3 | 4 | .
Cc1cc(C(=O)OCC(=O)N2CCOCC2)c2ccccc2n1 | 8 | -11 | -1 | 34* | -5 | -13
CCC1(C)Cc2ccccc2-c2nc[nH]c(=O)c21 (stereo unspecified) | -1 | -5 | 0 | -2 | 2 | .
Cc1[nH]n(-c2ccccc2)c(=O)c1C(=O)Nc1ccccc1 | -1 | -4 | -4 | -3 | 4 | .
CN(C)c1cccc2c(S(=O)(=O)Nc3ccccn3)cccc12 | 13 | -18 | 9 | 38* | 3 | -5
CC(=O)N1CCc2cc(S(=O)(=O)NC(C(=O)Nc3ccc4c(c3)OCCO4)C(C)C)ccc21 (stereo unspecified) | 6 | -1 | 7 | 30* | 2 | -7
Nc1cc(=O)[nH]c(SCC(=O)Nc2nc3ccc([N+](=O)[O-])cc3s2)n1 | . | -1 | . | . | 0 | .
Cc1ccc(N2C(=O)[C@@H]3[C@H](C2=O)C2c4ccccc4C=CN2[C@@H]3C(=O)c2ccco2)c(C)c1 (stereo partly specified) | -1 | 0 | 10 | 95* | 4 | 53*
CC(=O)Nc1ccc(S(=O)(=O)Nc2nc3ccccc3nc2N2CCc3ccccc3C2)cc1 | 12 | -4 | 22 | 4 | 4 | .
CCOc1ncccc1C(=O)OCC(=O)c1ccc[nH]1 | 0 | -5 | -6 | 3 | 1 | .
CCN(c1cccc(C(F)(F)F)c1)S(=O)(=O)c1ccc2c(c1)CCN2C(C)=O | 5 | -2 | -3 | 42* | 0 | 2
COCCNCC(=O)NCC12CC3CC(CC(C3)C1)C2 | 1 | -3 | 5 | -4 | 7 | .
CCN1C[C@@H]2[C@@H]3C(=O)N(C)C(=O)[C@@H]3[C@](Cc3ccccc3)(C(=O)OC)N2C1=NC1CCCCC1 | -2 | . | -9 | -14 | . | .
COCCNC(=S)Nc1ccc2nsnc2c1 | 6 | 8 | 23 | 100* | 3 | -15
CCCCCN1CCCCC(NC(=O)C2CCCCC2)C1=O (stereo unspecified) | . | . | . | 0 | . | .
COc1ccc(C(CCOC(=O)Oc2ccccc2)c2cc(OC)cc(OC)c2)cc1 (stereo unspecified) | . | . | . | 11 | . | .
O=c1[nH]c2c(s1)C(c1ccco1)C1C3CCC(C3)C1S2 (stereo unspecified) | 0 | -15 | 4 | 32* | 0 | -10
C=CCN(CC=C)C(=S)Nc1ccc2nsnc2c1 | -1 | 1 | 1 | 51* | 1 | 87*
c1ccc2c(c1)nc(N1CCCCCC1)c1nncn12 | -4 | . | 16 | 2 | . | .
SMILES | FBA Mtb inh | Mtb betalactam | GDH-TPI inh | CCHF vOTU inh-1 | RecA splice inh | CCHF vOTU inh-2
O=C1Nc2ccccc2/C1=N\N=C\c1ccc(O)c(O)c1 | -8 | -2 | 36* | 33* | -6 | 5
Nc1ccc2c(c1)C(=O)c1ccccc1-2 | -1 | 97 | -11 | 4 | 2 | .
COc1ccccc1C(=O)Nc1ccc(NC(=O)C2CCCCC2)nc1 | 0 | 1 | 10 | 39* | 8 | -21
O=C1NC(=S)S/C1=C\c1cc(Cl)cc(Cl)c1O | -22 | . | 25 | 30* | . | 23
CCc1ccc(-c2csc(NC(=O)C3CC(=O)N(c4ccc5c(c4)OCCO5)C3)n2)cc1 (stereo unspecified) | 5 | 52 | -6 | 30* | 3 | -22
Cc1[nH][nH]c(=O)c1C(c1ccc(O)c([N+](=O)[O-])c1)c1c(C)[nH][nH]c1=O | -11 | 4 | 8 | 6 | -3 | .
CN(C)S(=O)(=O)c1cccc(NC(=S)Nc2cccc3cnccc23)c1 | 1 | . | 10 | 40* | 5 | 89*
O=C(Cc1ccccc1)Nc1cc(Cl)ccc1Sc1ccccc1 | -3 | 6 | 4 | 30* | -1 | -13
O=C1CCCc2sccc2N1 | -4 | -1 | -2 | 4 | 1 | .
O=S1(=O)N=C(N(CCO)/N=C/c2ccc(Cl)cc2)c2ccccc21 | -4 | 1 | 15 | 23 | -1 | .
CS(=O)(=O)Nc1ccccc1C(=O)OCC(=O)NCc1cccs1 | 3 | -4 | 12 | 9 | . | .
CCCOc1ccc(C(=O)NNC(=O)CCNC(=O)c2ccco2)cc1OC | 4 | -7 | 8 | 9 | -7 | .
O=C(N/N=C\c1ccc(Cl)s1)C1COc2ccccc2O1 (stereo unspecified) | 0 | 100 | -15 | -8 | . | .
O=c1c(=Nc2ccccc2O)c(=O)c2ccccc12 | -2 | 95 | 9 | 49* | -1 | -1
O=C(NCCCn1ccnc1)c1noc2c1CCc1ccccc1-2 | -1 | -10 | 2 | 39* | 2 | 22
CCCCOC(=O)CSc1nc2c(c(=O)[nH]c(=O)n2C)n1C/C=C(\C)Cl | -1 | -1 | 10 | 31* | -5 | -10
CC(=O)c1cccc(N(CC(=O)NC2CCCC2)C(=O)CNC(=O)c2cccs2)c1 | -1 | 0 | -6 | 36* | 0 | -18
Cc1cccc(C2=NN(c3ccccc3)[C@@H](C(=O)N3CCOC3=O)[C@@H]2c2ccc(F)cc2)c1 | 21 | . | 0 | -1 | . | .
CCCCn1c(N)c(N(CC)C(=O)c2ccccc2F)c(=O)[nH]c1=O | -6 | -10 | 0 | 33* | -1 | -11

Screening data (PubChem)
